Bioassay records: PubChem, The Scripps Research Institute Molecular Screening Center
TEAD-YAP block: TEAD-YAP interaction inhibition; inhibition, % at 9.12 µM; HEK-TIYL cells, TEAD-Gal4/YAP UAS-luciferase luminescence; actives 1.4% (n = 640,000); AID 1259422; in the data active = inhibition above about 32%
MITF primary: inhibitors of human MITF | actives 0.91% (n = 650,000) | O75030 | AID 1259374 | AlphaScreen MITF homodimerization, bead proximity signal | inhibition, % at 2.6 µM; in the data active = inhibition above about 50%
GPR151 ag: human GPR151 activation; PathHunter beta-arrestin GPR151 cells, luminescence; Q8TDV0; actives 1% (n = 650,000); AID 1508602; activation, % at 11.2 µM; in the data active = activation above about 4.9%
Target sequence (Q8TDV0 whole entry, looked up): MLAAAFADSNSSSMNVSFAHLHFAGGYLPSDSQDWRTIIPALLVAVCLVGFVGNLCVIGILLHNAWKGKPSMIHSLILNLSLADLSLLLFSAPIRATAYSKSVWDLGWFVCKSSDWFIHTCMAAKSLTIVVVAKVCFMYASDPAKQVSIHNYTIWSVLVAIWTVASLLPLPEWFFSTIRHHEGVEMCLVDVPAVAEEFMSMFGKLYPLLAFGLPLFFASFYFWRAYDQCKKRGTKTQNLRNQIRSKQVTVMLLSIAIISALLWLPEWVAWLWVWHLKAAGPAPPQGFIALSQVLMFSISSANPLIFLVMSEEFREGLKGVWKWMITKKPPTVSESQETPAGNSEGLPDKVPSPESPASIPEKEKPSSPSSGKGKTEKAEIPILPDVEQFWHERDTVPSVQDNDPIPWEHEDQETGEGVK
FBW7 act: human FBW7 E3 ligase activation, primary screen. Q969H0. AlphaScreen FBW7–phospho-cyclin E peptide binding, activator screen. normalized activity (activation), % at 26.1 µM. actives 0.13% (n = 650,000); in the data active = normalized activity above about 1.9%;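 also: purified mutant Fbw7 with reduced substrate affinity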
Numbers stand for hits; i = inactive. A selection: hits, their analogues and other compounds. The true share with any hit is near 3.5%.

SMILES	TEAD-YAP block	MITF primary	GPR151 ag	FBW7 act
COc1cccc2sc(=NC(=O)c3nc4ccccc4s3)n(C)c12	70.9	i	i	i
Cc1cccnc1NC(=S)NC(=O)c1ccccc1Br	i	i	i	i
O=c1c2c(-c3ccccc3)csc2ncn1/N=C/c1ccc(O)c(O)c1O	i	62	i	i
COc1cccc(CNC(=O)c2cc3ccc(-c4ccncc4)cc3[nH]2)c1	i	i	i	i
COc1cc(C(=O)COC(=O)c2ccc(Cl)cc2N)cc(OC)c1OC	53	i	i	i
c1ccc(CNc2ccnc(Nc3ccc(N4CCOCC4)cc3)n2)cc1	41.4	i	i	i
O=C(O)c1cccc(NS(=O)(=O)/C=C/c2ccccc2)c1	i	i	i	i
COc1ccc(O)c(CN[C@H]2C[C@@H](C(=O)NC(C)C)N(Cc3ccc4ccccc4c3)C2)c1	i	i	i	i
Cc1c(C(=O)O)[nH]c2c1C(=O)CC(c1ccccc1)C2 (stereo unspecified)	i	i	i	i
CCOC(=O)C1=C(C)NC2=C(C(=O)CC(c3cccs3)C2)C1c1ccc(F)cc1 (stereo unspecified)	69.6	i	i	i
COc1ccc(OC)c(C2C=C(c3cccc(Br)c3)Nc3ncnn32)c1 (stereo unspecified)	i	i	i	i
CCCC1N=C(c2cccc(OC)c2)CC(c2cc(Br)ccc2O)N1 (stereo unspecified)	38.8	i	i	i
Cc1cc(C(=O)CNCCN2CCOCC2)c(C)n1-c1ccc(Cl)cc1	i	i	i	i
COc1ccc(C(=O)Nn2c(SCC(=O)NC3CCCCC3)nc3ccccc3c2=O)cc1	80.9	i	i	i
CCOC(=O)c1ccc(NC(=S)Nc2cccc(OC)c2)cc1	62	i	i	i
COc1ccccc1C(=O)Nc1ccc2nc(SC(C)c3ccccc3)sc2c1 (stereo unspecified)	53.9	i	i	i
CS/C(=C\[N+](=O)[O-])Nc1ccc(C(C)C)cc1	53.5	i	i	i
COc1ccc(C(=O)OCc2cccc([N+](=O)[O-])c2)cc1	i	i	i	i
Fc1cc(-c2nc(Nc3ccc(Cn4ccnc4)cc3)ncc2F)cc(N2CCOCC2)c1	89	i	i	i
COc1c(C)cc(S(=O)(=O)Nc2ccc3c(c2)N(C(=O)C2CC2)CC3)cc1C	43	i	i	i
O=C1c2ccccc2-c2onc3c(N4CCCCCC4)cc(NCCO)c1c23	36.8	i	i	i
O=C1CCCN1CCn1cnc2c(NCc3nc4ccccc4[nH]3)nc(Nc3ccncn3)nc21	i	i	i	i
CCn1c(-c2ccc(OC)cc2)csc1=Nc1ccc(NC(C)=O)cc1	64.7	i	i	i
COc1ccc(C(=O)Nn2c(SCC(=O)Nc3ccc(C)cc3)nc3ccccc3c2=O)cc1	88	i	i	i
C=CC1=C(C)C2=CC3=NC(=C(CC(=O)[O-])C4=NC(=C(C)C4=C([O-])[O-])C=c4[n-]c(c(C)c4CC)=CC1=N2)C(CCC(=O)[O-])C3C.C=CC1=C(C)C2=CC3=NC(=C(CC(=O)[O-])C4=NC(=C(C)C4=C([O-])[O-])C=c4[n-]c(c(C)c4CC)=CC1=N2)C(CCC(=O)[O-])C3C.[Cu+2].[Na+].[Na+].[Na+] (stereo unspecified)	i	60	i	i
SMILES	TEAD-YAP block	MITF primary	GPR151 ag	FBW7 act
CNc1ccccc1C(=O)OCC(=O)Nc1ccc(C#N)cc1	i	i	i	i
CC(C)C1CCC(Nc2ncc(-c3cccc(C(=O)NCCN(C)C)c3)n3ccnc23)CC1 (stereo unspecified)	39	i	i	i
Cc1ncn(-c2ccc(Nc3ncc4cccc(-c5ccccn5)c4n3)cc2)n1	42.1	i	i	i
Cc1oc2ccccc2c1CN1CCC2(CC1)NC(=O)c1ccccc1O2	i	i	i	i
Cc1ccc(C(=O)COC(=O)c2ccccc2[N+](=O)[O-])cc1	90	i	i	i
COCCNC(=O)/C(C#N)=C/c1cc(C)n(-c2sc(C)c(C)c2C#N)c1C	51	i	i	i
COc1ccc(NC(=O)NNC(=O)c2ccc(Br)s2)cc1OC	i	i	i	i
COc1ccc(S(=O)(=O)Oc2cc(C=O)ccc2OC)cc1	50.3	i	i	i
O=C(c1cccc(S(=O)(=O)N2CCCC2)c1)c1cccc(S(=O)(=O)N2CCCC2)c1	33	i	i	i
C=CCN1C(=O)/C(=C/c2ccc(OCc3cccc(C(=O)O)c3)cc2)C(=O)NC1=S	79	i	i	i
Cc1cc(C)c(NS(=O)(=O)c2ccc3c(c2)C(=O)c2ccccc2C3=O)c(C)c1	i	i	i	i
Cc1ccc2nc(-c3cccc(Br)c3)cn2c1	85	i	i	i
CC(C)Oc1ccc(C(=O)Nc2sc3c(c2C#N)CCC3)cc1	i	i	i	i
Nc1ccc(-c2cc3ccccc3oc2=O)cc1	70.2	i	i	i
Cc1cc(Cl)ccc1NC(=O)C(=O)N/N=C/c1ccc([N+](=O)[O-])cc1	i	i	i	i
COc1cccc(O)c1O	43.3	89.5	i	i
Cc1n[nH]c(C)c1CCC(=O)N1CCCC(c2c(S(C)(=O)=O)cnc3ncnn23)C1 (stereo unspecified)	i	i	i	i
Nc1nc(Nc2ccc3ncccc3c2)nc2c1ncn2-c1ccsc1	i	i	i	38.3
Cc1cc(/C=C(\C#N)c2nc3ccccc3[nH]2)c(C)n1C1CC1	i	i	i	i
Cc1ccc(-n2cc(-c3ccccc3)c3c(NCc4ccccc4)ncnc32)cc1Cl	i	i	i	i
CC/C(C)=N\NC(=O)c1ccc(N)cc1	i	i	i	i
Cc1ccccc1C(=O)OCc1ccc(-c2ccc(Cl)cc2Cl)o1	i	i	i	i
Cc1cc(=O)oc2c1ccc1oc(C(=O)c3ccccc3)c(C)c12	48.6	i	i	i
c1ccc(CNc2ncnc3sccc23)nc1	i	i	i	i
Cc1ccc(-c2cccc3cnc(Nc4ccc(-n5cnc(-c6ccccn6)n5)cc4)nc23)cn1	i	i	i	5.7
SMILES	TEAD-YAP block	MITF primary	GPR151 ag	FBW7 act
CCOC(=O)C(C)Sc1nnc(-c2ccc([N+](=O)[O-])cc2)n1CC1CCCO1 (stereo unspecified)	i	i	i	i
CN1C(=O)C(C)(C)c2cc(S(=O)(=O)NCc3ccc(F)cc3)ccc21	i	i	i	i
O=C1CCCN1CCCNc1nc(Nc2ccncc2)nc2c1ncn2-c1ccccc1	55	i	i	i
CC1(C)CC(=O)C2=C(C1)OC(c1ccccc1Cl)C(C#N)=C2N (stereo unspecified)	i	i	i	i
COc1ccc(-c2nnc(SCC(=O)Nc3nc(C)cs3)n2C)cc1	i	i	i	i
O=CN1CCN(Cc2coc3c(Cl)cc(Cl)cc3c2=O)CC1	i	i	i	i
O=C(c1cscn1)N1C2CCC1CC(c1ccc(F)cc1)C2 (stereo unspecified)	i	i	i	i
Cc1ccc(C2=N/C(=C\c3ccccc3OC(=O)c3ccc(Cl)cc3)C(=O)O2)cc1	45	i	i	i
COc1cccc(/C=N/NC(=O)c2cccnc2)c1O	i	71	i	i
COc1cccc(/C=N/NC(=O)c2ccc(C(C)(C)C)cc2)c1O	39.2	i	i	i
COc1ccc(C2CC(c3ccc(Cl)cc3)Nc3ncnn32)c(OC)c1OC (stereo unspecified)	i	i	i	i
O=C(NCCN1CCOCC1)C(=O)Nc1ccccc1F	i	i	i	i
O=C(Nc1ccc2oc(-c3ccc4ccccc4c3)nc2c1)c1cccc(Cl)c1Cl	i	i	i	1.9
O=C(O)C1Nc2c(C(=O)N3CCCC3)cccc2C2C=CCC12 (stereo unspecified)	i	80	i	i
CCOc1cc2[nH]c(=S)n(CCC(OCC)OCC)c(=O)c2cc1OCC	i	i	i	i
COc1ccc(OC)c(C2C(C(=O)Nc3ccccc3F)=C(C)NC3=C2C(=O)CCC3)c1 (stereo unspecified)	i	i	i	i
